CYP2C9 act: CYP2C9 (human) activation | activation factor at 5 µM | recombinant CYP2C9, luciferin-H conversion, luminescence; hits give high values; factor 1 = untreated enzyme, 0 = blocked | P11712 | 96,000 compounds, 1.4% hits;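 active = activation factor of 2 or more for CYP2C9 at a 5 µM dose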
CYP2C19 activ: increases human CYP2C19 enzyme activity. 96,000 tested, under 10 active. P33261. activation factor at 5 µM. recombinant CYP2C19, luciferin-H EGE luminescence; hits give high values; 0 = fully inhibited enzyme, 1 = untreated enzyme. AID 1025;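 active = activation factor of at least 2 at 5 µM in the primary screen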
Target sequence (P33261 whole entry, looked up): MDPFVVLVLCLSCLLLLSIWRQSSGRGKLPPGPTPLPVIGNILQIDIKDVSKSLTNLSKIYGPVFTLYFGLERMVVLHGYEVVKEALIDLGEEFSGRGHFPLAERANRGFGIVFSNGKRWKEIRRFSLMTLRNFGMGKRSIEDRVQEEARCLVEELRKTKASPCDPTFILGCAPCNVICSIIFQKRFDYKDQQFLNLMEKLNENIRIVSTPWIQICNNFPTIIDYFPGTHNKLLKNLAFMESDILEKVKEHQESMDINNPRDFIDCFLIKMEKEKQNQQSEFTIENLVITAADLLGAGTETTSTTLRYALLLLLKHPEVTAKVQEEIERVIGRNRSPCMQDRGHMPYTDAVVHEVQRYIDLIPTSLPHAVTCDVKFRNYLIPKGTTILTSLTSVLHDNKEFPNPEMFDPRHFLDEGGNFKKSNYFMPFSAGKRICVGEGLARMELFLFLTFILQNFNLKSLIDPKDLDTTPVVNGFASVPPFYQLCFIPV
PLK1 PBD inh: blocks phosphopeptide binding to human Plk1 polo box domain; P53350; Plk1 PBD phosphopeptide binding, fluorescence polarization; inhibition, %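 (tested at about 20 µM)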; 97,000 compounds, 0.13% hits; in the data active = inhibition above about 34%, passing the limit was not always enough
PLK1 inh: inhibitors of human PLK1 kinase; P53350; recombinant PLK1 kinase, TR-FRET peptide phosphorylation; inhibition, % at 10 µM; 97,000 compounds, 0.53% hits; AID 619;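 active = inhibition of 50% or more in the single-concentration screen; inactive = inhibition below 50%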
CYP2C19 inhib: human CYP2C19 inhibition | inhibition, % at 5 µM | AID 778 | P33261 | 96,000 compounds, 21% hits | CYP2C19 Supersomes, luciferin-H EGE luminescence, 30 min;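 active = CYP2C19 inhibition above a set limit at 5 µM in the primary screen, cut at about 50% in these data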
CYP2C9 inh: inhibitors of human CYP2C9; inhibition, % at 5 µM; CYP2C9 Supersomes, luciferin-H conversion, luminescence; P11712; 96,000 compounds, 20% hits;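 active = blocking of liver enzyme CYP2C9 beyond about 50% at 5 µM, limit read from the data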
Large screens that a line does not name were inactive. Most compounds without a hit are left out; they make up all but 28% or so of the library.

O=C(Oc1ccc2c(=O)c(Oc3ccc4ccccc4c3)coc2c1)c1cncc(Br)c1	none
N#Cc1nc(Cc2cccc3ccccc23)oc1NCc1ccco1	none
COc1ccc(NC(=O)c2ccccc2NC(=O)NC2CCCCC2)cc1	none
Cc1ccc2c(CSc3nc4nc(C)cc(C)n4n3)cc(=O)oc2c1	none
CCCC(=O)N1CCN(c2nc(CC(C)C)c3c(c2C#N)CCC3)CC1	CYP2C19 inhib 88.8, CYP2C9 inh 88.8
CCNC(=O)NC(=O)C(C)Sc1ccc2c(c1)OCCO2 (configuration not stated)	CYP2C19 inhib 52.8
CN(C)c1ccc(C2N3CC4(C)CN2CC(C)(C3)C4O)cc1 (configuration not stated)	PLK1 inh 61.9
CC(c1nc2ccccc2c(=O)[nH]1)N1CCN(C)CC1 (configuration not stated)	none
O=C(NC1CCCC1)C(c1ccco1)N(Cc1ccccc1)C(=O)c1csnn1 (configuration not stated)	CYP2C19 inhib 71.1
CCCC1=C(C(=O)OCC)C(c2cc(Cl)cc(OC)c2OCc2ccccc2)NC(=O)N1 (configuration not stated)	CYP2C19 inhib 50.4, CYP2C9 inh 64.5
Cn1c(COc2ccc(Cl)cc2)nnc1SCc1ncc(-c2ccccc2)o1	none
CC(C)c1ccc(NC(=O)c2ccc(Br)o2)cc1	none (no result: CYP2C9 act, CYP2C19 activ, CYP2C19 inhib, CYP2C9 inh)
CCN(CC)/C(=N/S(=O)(=O)c1ccc(C)cc1)c1ccccc1	CYP2C19 inhib 57
O=C(/C=C/c1cccs1)c1cc(F)ccc1OC(=O)N1CCOCC1	none (no result: CYP2C9 act, CYP2C19 activ, CYP2C19 inhib, CYP2C9 inh)
CC1CCCC(C)N1C(=O)COC(=O)c1ccc(O)cc1 (configuration not stated)	none
COc1ccccc1CNCc1cc(OC)c(OC)cc1OC	none (no result: PLK1 PBD inh, PLK1 inh)
CCCCNC(=O)CCCn1c(=O)c2ccccc2n(CC(=O)NCCC2=CCCCC2)c1=O	CYP2C19 inhib 67, CYP2C9 inh 72
COC(=O)CSc1nnc(-c2ccccc2OC)n1-c1ccc(C)cc1	none
COc1ccc(C(=O)N2CCCC(c3ccccc3)C2)cc1 (configuration not stated)	CYP2C19 inhib 95
Cc1cccc(OCC(=O)N2CCN(C(=O)CCC3CCCC3)CC2)c1	CYP2C19 inhib 62, CYP2C9 inh 51
CCOC(=O)c1c(NC(=O)c2ccoc2C)sc(C)c1C	none
CCOC(=O)C1=C(C)N(CCO)C(=O)NC1c1ccccc1 (configuration not stated)	none (no result: PLK1 PBD inh, PLK1 inh)
Cc1cc(C)c(C#N)c(N2CCN(CCOc3ccc(Cl)cc3)CC2)n1	none
COc1cccc(OC)c1OCCCOc1c(OC)cccc1OC	CYP2C19 inhib 75.8
C=CCN1C=CC(=C/C=C(/C#N)C(=O)OCC)C=C1	none (no result: CYP2C9 act, CYP2C19 activ, CYP2C19 inhib, CYP2C9 inh)
COc1cccc(C2C(C(=O)c3cccs3)=C(O)C(=O)N2CCCn2ccnc2)c1OC (configuration not stated)	CYP2C19 inhib 77.2, CYP2C9 inh 88.6 (no result: PLK1 PBD inh, PLK1 inh)
O=C(c1cc(Cl)cc(Cl)c1)N1CCOCC1	none
O=C1c2ccc3c4c(ccc(c24)C(=O)N1NC(=O)C(F)(F)F)CC3	none
NCCc1nnc(SCc2ccccc2)o1	CYP2C19 inhib 79, CYP2C9 inh 66
Cc1cc(C)n(Cc2ccc(Cl)cc2Cl)c(=O)c1S(=O)(=O)c1ccccc1	CYP2C9 inh 92
COc1ccccc1N1CCN(Cc2ccc(Br)o2)CC1	CYP2C19 inhib 93.2, CYP2C9 inh 54.1 (no result: PLK1 PBD inh, PLK1 inh)
Cc1ccc(S(=O)(=O)n2nc(OC(=O)c3cccs3)cc2N)cc1	none
CCC(=O)NNC(=O)CCC(=O)Nc1ccccc1	none
CC(C)(C)NC1=CC(=O)OC12CCCCC2	none
Cc1nc2ccc(C(=O)O)cc2c2c1CC(C)S2 (configuration not stated)	none
COC(=O)c1cc(Br)c(=O)n(-c2ccccc2F)c1	CYP2C19 inhib 51
O=C(Nc1ccc(C(=O)N2CCCCC2)cc1)C1CCCCC1	none
CCOc1cccc(SCc2noc(C(=O)NCC3CCCO3)c2C(=O)O)c1 (configuration not stated)	CYP2C19 inhib 54, CYP2C9 inh 50
O=C1c2ccccc2S(=O)(=O)N1CC(O)COc1ccc(Br)cc1 (configuration not stated)	CYP2C19 inhib 99.7, CYP2C9 inh 69.4
COCC(=O)NCc1ccc2c(c1)OCO2	none
COc1ccc(N(C(C)=O)S(=O)(=O)c2cccs2)cc1	none (no result: CYP2C9 act, CYP2C19 activ, CYP2C19 inhib, CYP2C9 inh)
Cc1cc(F)ccc1NCc1cccnc1	CYP2C19 inhib 50
CCc1ccc(NC2=CC(=O)CC(c3ccco3)C2)cc1 (configuration not stated)	CYP2C19 inhib 54, CYP2C9 inh 53
Cc1ccccc1NC(=O)C1CCCN(S(=O)(=O)c2cccc3cccnc23)C1 (configuration not stated)	none
O=C(c1cc2nc(-c3ccccc3)cc(-c3ccccc3)n2n1)N1CCN(C(=O)c2ccco2)CC1	none
CCC(=O)N1CCCc2cc(S(=O)(=O)N3CCN(c4ccccn4)CC3)ccc21	CYP2C19 inhib 50, CYP2C9 inh 80 (no result: PLK1 PBD inh, PLK1 inh)
CCCCCCC(=O)N/N=C/Cc1ccccc1	none
CC(C)n1cc(/C=C(\C#N)S(=O)(=O)c2ccccc2)c2ccccc21	CYP2C9 inh 70
CC(=O)Nc1ccccc1-c1nc2ccc(C(=O)N3CCN(c4cc(C)ccc4C)CC3)cc2[nH]c1=O	CYP2C19 inhib 69.5, CYP2C9 inh 99.1
CCN(CCCNS(=O)(=O)c1ccc2c(c1)oc(=O)n2C)c1cccc(C)c1	CYP2C19 inhib 58.8 (no result: PLK1 PBD inh, PLK1 inh)
COc1ccc(C(=O)CN2C(=O)NC(C)(c3ccccc3)C2=O)cc1OC (configuration not stated)	none
CCn1cnc2c1c(=O)n(Cc1csc(-c3ccccc3)n1)c(=O)n2Cc1ccccc1	CYP2C19 inhib 85.5, CYP2C9 inh 89.4
Brc1ccccc1-c1nnc(CSc2nncn2-c2ccccc2)o1	CYP2C9 act 2.4, CYP2C19 inhib 68
Cc1ccc(N(CC(=O)NCc2ccccc2Cl)S(=O)(=O)c2cccs2)cc1	CYP2C19 inhib 64, CYP2C9 inh 65
CC12CN(S(=O)(=O)c3ccccc3)CC(C)(CN(S(=O)(=O)c3ccccc3)C1)C2	none
CN(C)CCNc1oc(-c2ccccc2F)nc1C#N	none
COC(=O)c1cccc(NC(=O)Nc2ccc(Cl)c(Cl)c2)c1	none
CC(=O)NC1(c2nnnn2CCOC(=O)Nc2ccc(Cl)cc2)CCCCC1	CYP2C19 inhib 95, CYP2C9 inh 71
COc1ccc(S(=O)(=O)O/N=C2\CCSc3ccc(C)cc32)cc1	CYP2C19 inhib 56
Cc1cc(C(=O)N2CCc3ccccc32)n(-c2ccccc2)n1	CYP2C19 inhib 75, CYP2C9 inh 68 (no result: PLK1 PBD inh, PLK1 inh)
[O-][n+]1onc2c3ccnnc3ccc21	none
COc1ccc(CN(C(=O)c2snc(C(N)=O)c2N)C(C(=O)NC(C)(C)C)c2ccco2)cc1 (configuration not stated)	none
Cc1cc(C)n(-c2nc3c(c(=O)[nH]c(=O)n3C)n2Cc2cccc(Br)c2)n1	CYP2C19 inhib 55
CC1CCCC(NC(=O)COC(=O)Cc2cn3ccsc3n2)C1C (configuration not stated)	none
Cc1nnc(NC(=O)CSc2ncnc3c2cnn3-c2ccccc2C)s1	none

From PubChem
